Max response, Potency and outcome data for 38 compounds are collected here from PubChem BioAssay (NCATS).

Molecules are shown by their SMILES. Records with an inconclusive call do not appear. Calls of active or inactive are those of the source. Calls follow the shape of the dose curve; as a rule, active = well fitted inhibition curve with a large enough effect; inconclusive = small, poorly fitted or top-dose-only effect; inactive = flat fitted curve, though single readings scatter.
% is scaled to controls: 0 for no effect and ±100 for the full control effect; potency is read from the fitted curve at half-maximal effect.

The test system of one test is HaCat. In words: Cytotoxic Profiling of Annotated Libraries Using Quantitative High-Throughput Screening (AID 1296008). Also: nearly all actives have a fitted effect of over 60% in size. To be noted: Five cell lines viability, CellTiter-Glo ATP luminescence, 48-72 h; max response: stronger effect = lower value. In short, it runs like this:
(§1)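 Cells exposed to compounds for 48 or 72 hr at 37 degrees Celsius. Viability read as ATP-coupled luminescence with CellTiter-Glo after 10 min at room temperature.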
(ATP-based viability assays read luminescence as a measure of living cells.)
For `c1ccc2c(c1)CCc1ccccc1N2`, the max response was -8.39% (inactive).

In the case of `CC(CCc1ccc2c(c1)OCO2)NN` (stereo unspecified), the max response was 2.43% (inactive).

Take `Cc1ccccc1C(=O)N1CC/C(=N\OS(=O)(=O)O)c2ccc(Cl)cc21`: the max response is -13.2% (inactive).

Turning to `CC(=O)OC[C@H]1O[C@@H](OC(C)=O)[C@H](OC(C)=O)[C@@H]1OC(C)=O`, the max response is 2.57% (inactive).

`CCOc1ccccc1OCC1CNCCO1` (stereo unspecified): the max response is 0.667% (inactive).

Take `C#CC(C)(CC)OC(=O)c1ccccc1C(=O)O` (stereo unspecified): the max response was -2.23% (inactive).

`CC(C)C(=O)OCc1cccc(OC(=O)[C@@H]2N3C(=O)[C@@H](NC(=O)Cc4ccccc4)[C@H]3SC2(C)C)c1`: the max response was -11.1% (inactive).

For `C/C(=C1\CCOC(=O)S1)N(C=O)Cc1cnc(C)nc1N`, the max response was 0.182% (inactive).

Turning to `CC1c2ccccc2CN1NC(=O)c1ccc(Cl)c(S(N)(=O)=O)c1` (stereo unspecified), the max response was 0.897% (inactive).

Consider `CCc1cccc2c(CCO)c[nH]c12`, for which the max response was 2.18% (inactive).

In the case of `Nc1nc(=O)n([C@@H]2O[C@H](CO)[C@@H](O)[C@@H]2F)cc1I`, the max response was 3.07% (inactive).

Consider `Nc1c[n+](N2CCOCC2)no1`, for which the max response is -23.5% (inactive).

Regarding `O=C(O)CCC(=O)OC[C@@H](NC(=O)C(Cl)Cl)[C@H](O)c1ccc([N+](=O)[O-])cc1`, the max response is 0.154% (inactive).

As for `CC(C)C(=O)Nc1cccc(C2CN3CCSC3=N2)c1` (stereo unspecified), the max response was -7.7% (inactive).

`CCOC(=O)O[C@]1(C(=O)OCCl)CC[C@H]2[C@@H]3CCC4=CC(=O)C=C[C@]4(C)[C@H]3[C@@H](O)C[C@@]21C`: the max response is -4.73% (inactive).

As for `COC(=O)c1ccc(NC(C)=O)cc1OC`, the max response was -9.21% (inactive).

`C[C@H]1C[C@H](O)c2ccsc2S1(=O)=O`: the max response was 2.62% (inactive).

Take `CC(=O)O[C@H]1CC[C@@]2(C)C(=CC[C@@H]3[C@@H]2CC[C@]2(C)C(C(C)=O)=CC[C@@H]32)C1`: the max response is -12.2% (inactive).

As to `CC(=O)c1cc2ccccc2s1`, the max response was -0.924% (inactive).

Regarding `CCOC(=O)C(=O)c1csc(NC=O)n1`, the max response is 4.32% (inactive).

For `CC(C)(Oc1ccc(Cl)cc1)C(=O)OCCCOC(=O)C(C)(C)Oc1ccc(Cl)cc1`, the max response was -1.93% (inactive).

Regarding `O=C(O)CCCC[C@@H]1SC[C@@H]2NC(=O)N[C@@H]21`, the max response was 4.46% (inactive).

Consider `Cc1c(F)cc2c(=O)c(C(=O)O)cn3c2c1CCC3C` (stereo unspecified), for which the max response is -5.41% (inactive).

Regarding `CN1CCN(N)CC1`, the max response was 1.4% (inactive).

Turning to `Fc1ccc(C(c2ccc(F)cc2)N2CCNCC2)cc1`, the max response is -17.9% (inactive).

In the case of `N#Cc1cc(NC(=O)C(=O)O)c(Cl)c(NC(=O)C(=O)O)c1`, the max response was -3.53% (inactive).

Take `Cc1nc2n(c(=O)c1CCN1CCC(C(=O)c3ccc(F)cc3)CC1)CCS2`: the max response was 1.44% (inactive).

In the case of `CCS(=O)(=O)c1ccc(OC)c(C(=O)OC)c1`, the max response was 4.82% (inactive).

As for `O=C1CC2(CCCC2)CC(=O)N1CCNCC1COc2ccccc2O1` (stereo unspecified), the max response was -0.105% (inactive).

In the case of `CCCCOCCOC(=O)c1cccnc1`, the max response is -21.3% (inactive).

Take `C/C(=N\O)[C@@H](C)NCC(C)(C)CN[C@H](C)/C(C)=N/O`: the max response is -13.6% (inactive).

Take `C#Cc1ccc(-c2ccccc2F)cc1`: the max response was 3.65% (inactive).

For `O=C(O)C1CCC1`, the max response is 1.71% (inactive).

Take `NC(=O)NC1N=C([O][Al])NC1=O` (stereo unspecified): the max response is 3.4% (inactive).

With `CC(C)CCCC(C)NCCC(C)C` (stereo unspecified), the max response was 3.37% (inactive).

Regarding `Nc1ccc(C(=O)OCC(O)CO)cc1` (stereo unspecified), the max response was -8.17% (inactive).

As for `CCCCCCCCCCCC[N+](C)(C)Cc1ccccc1`, the Potency was 4.73 µM (active).

For the compound `Cc1onc(-c2c(Cl)cccc2Cl)c1C(=O)Cl`, the max response is -4.26% (inactive).

A further test deals with NIH3T3. Described as above. The following applies: Five cell lines viability, CellTiter-Glo ATP luminescence, 48-72 h; max response: stronger effect = lower value. The essentials: as §1
Consider `c1ccc2c(c1)CCc1ccccc1N2`, for which the compound was classed as inactive.

In the case of `CC(CCc1ccc2c(c1)OCO2)NN` (stereo unspecified), the result was inactive.

For the compound `Cc1ccccc1C(=O)N1CC/C(=N\OS(=O)(=O)O)c2ccc(Cl)cc21`, the max response was -8.25% (inactive).

`CC(=O)OC[C@H]1O[C@@H](OC(C)=O)[C@H](OC(C)=O)[C@@H]1OC(C)=O`: the outcome was inactive.

`CCOc1ccccc1OCC1CNCCO1` (stereo unspecified): the call was inactive.

With `C#CC(C)(CC)OC(=O)c1ccccc1C(=O)O` (stereo unspecified), the result was inactive.

Take `CC(C)C(=O)OCc1cccc(OC(=O)[C@@H]2N3C(=O)[C@@H](NC(=O)Cc4ccccc4)[C@H]3SC2(C)C)c1`: the max response is 4.46% (inactive).

Turning to `C/C(=C1\CCOC(=O)S1)N(C=O)Cc1cnc(C)nc1N`, the max response is 0.237% (inactive).

For `CC1c2ccccc2CN1NC(=O)c1ccc(Cl)c(S(N)(=O)=O)c1` (stereo unspecified), the max response is 2.57% (inactive).

With `CCc1cccc2c(CCO)c[nH]c12`, the max response was 1.36% (inactive).

As to `Nc1nc(=O)n([C@@H]2O[C@H](CO)[C@@H](O)[C@@H]2F)cc1I`, the max response was -21.4% (inactive).

Take `Nc1c[n+](N2CCOCC2)no1`: the compound was classed as inactive.

For the compound `O=C(O)CCC(=O)OC[C@@H](NC(=O)C(Cl)Cl)[C@H](O)c1ccc([N+](=O)[O-])cc1`, the max response was -0.147% (inactive).

For the compound `CC(C)C(=O)Nc1cccc(C2CN3CCSC3=N2)c1` (stereo unspecified), the max response was -0.0334% (inactive).

`CCOC(=O)O[C@]1(C(=O)OCCl)CC[C@H]2[C@@H]3CCC4=CC(=O)C=C[C@]4(C)[C@H]3[C@@H](O)C[C@@]21C`: the compound was called inactive.

On to `COC(=O)c1ccc(NC(C)=O)cc1OC`, for which the max response is -16.1% (inactive).

Turning to `C[C@H]1C[C@H](O)c2ccsc2S1(=O)=O`, the max response was 1.66% (inactive).

For `CC(=O)O[C@H]1CC[C@@]2(C)C(=CC[C@@H]3[C@@H]2CC[C@]2(C)C(C(C)=O)=CC[C@@H]32)C1`, the max response was -1.15% (inactive).

As for `CC(=O)c1cc2ccccc2s1`, the max response was 1.18% (inactive).

Regarding `CCOC(=O)C(=O)c1csc(NC=O)n1`, the max response is 0.793% (inactive).

Take `CC(C)(Oc1ccc(Cl)cc1)C(=O)OCCCOC(=O)C(C)(C)Oc1ccc(Cl)cc1`: the max response is 1.4% (inactive).

For `O=C(O)CCCC[C@@H]1SC[C@@H]2NC(=O)N[C@@H]21`, the max response is 1.46% (inactive).

Consider `Cc1c(F)cc2c(=O)c(C(=O)O)cn3c2c1CCC3C` (stereo unspecified), for which the max response is -8.9% (inactive).

On to `CN1CCN(N)CC1`, for which the call was inactive.

For the compound `Fc1ccc(C(c2ccc(F)cc2)N2CCNCC2)cc1`, the max response is -2.81% (inactive).

On to `N#Cc1cc(NC(=O)C(=O)O)c(Cl)c(NC(=O)C(=O)O)c1`, for which the max response was -0.466% (inactive).

Take `Cc1nc2n(c(=O)c1CCN1CCC(C(=O)c3ccc(F)cc3)CC1)CCS2`: the max response is -4.75% (inactive).

As to `CCS(=O)(=O)c1ccc(OC)c(C(=O)OC)c1`, the compound was called inactive.

`O=C1CC2(CCCC2)CC(=O)N1CCNCC1COc2ccccc2O1` (stereo unspecified): the max response is -7.46% (inactive).

Turning to `CCCCOCCOC(=O)c1cccnc1`, the max response is -2.28% (inactive).

As for `C/C(=N\O)[C@@H](C)NCC(C)(C)CN[C@H](C)/C(C)=N/O`, the max response was -0.119% (inactive).

On to `C#Cc1ccc(-c2ccccc2F)cc1`, for which the call was inactive.

For `O=C(O)C1CCC1`, the max response was -4.19% (inactive).

`NC(=O)NC1N=C([O][Al])NC1=O` (stereo unspecified): the max response is 1.11% (inactive).

Regarding `CC(C)CCCC(C)NCCC(C)C` (stereo unspecified), the compound was called inactive.

Consider `Nc1ccc(C(=O)OCC(O)CO)cc1` (stereo unspecified), for which the max response is 2.44% (inactive).

For the compound `CCCCCCCCCCCC[N+](C)(C)Cc1ccccc1`, the Potency is 6.68 µM (active).

Regarding `Cc1onc(-c2c(Cl)cccc2Cl)c1C(=O)Cl`, the max response is -2.46% (inactive).
